Only some compounds are listed: those with a hit (about 1.3% of all), similar ones and a draw of the others.
EBNA-1 inhibitor – EBNA-1 DNA-binding inhibitors, primary screen, biochemical, fluorescence polarization. inhibition, % at 14.8 µM. AID 1950, 2009. 0.34% of 300,000 active; in the data active means inhibition above about 28%
ZTA counter – counter-screen for EBNA-1 inhibitors: inhibitors of Epstein-Barr virus ZTA; P03206; ZTA-DNA binding, fluorescence polarization; inhibition, % at 11 µM; 0.15% of 320,000 active; AID 2234; in the data active means inhibition above about 33%
Target sequence (P03206 whole entry, looked up): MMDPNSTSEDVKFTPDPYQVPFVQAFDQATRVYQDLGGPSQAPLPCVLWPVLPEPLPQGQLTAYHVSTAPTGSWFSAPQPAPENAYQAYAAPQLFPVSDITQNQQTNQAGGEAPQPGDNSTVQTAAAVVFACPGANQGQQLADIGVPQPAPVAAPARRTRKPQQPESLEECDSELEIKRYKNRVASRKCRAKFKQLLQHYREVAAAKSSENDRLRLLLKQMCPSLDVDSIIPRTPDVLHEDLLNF
LYPLA2 counter – LYPLA2 inhibitors, primary screen, counter-screen for PME1 inhibitor project, biochemical, fluorescence polarization, FP-Rh probe ABPP; AID 2177, 2009; inhibition, % at 5.9 µM; 0.38% of 320,000 active; Acyl-protein thioesterase 2 (Homo sapiens), O95372; recombinant LYPLA2;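 active means inhibition above the screen-wide mean plus 3 SD, limit set per campaign, cut at about 26% in these data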
Target sequence (O95372 whole entry, looked up): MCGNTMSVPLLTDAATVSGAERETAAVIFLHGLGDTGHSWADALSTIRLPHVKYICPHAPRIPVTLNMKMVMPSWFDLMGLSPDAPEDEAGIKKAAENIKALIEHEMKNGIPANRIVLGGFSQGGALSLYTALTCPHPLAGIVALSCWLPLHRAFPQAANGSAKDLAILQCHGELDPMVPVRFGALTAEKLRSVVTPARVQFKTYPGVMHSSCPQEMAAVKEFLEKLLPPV
PREPL inh – PREPL enzyme inhibitors, primary screen, biochemical, fluorescence polarization. Prolyl endopeptidase-like (Homo sapiens), Q4J6C6. inhibition, % at 5.96 µM. 0.68% of 320,000 active. recombinant PREPL, fluorescence polarization activity-based probe
LYPLA1 inh – LYPLA1 inhibitors, primary screen, counter-screen for PME1 inhibitor project, biochemical, fluorescence polarization, FP-Rh probe ABPP. Acyl-protein thioesterase 1 (Homo sapiens), O75608. recombinant LYPLA1. inhibition, % at 5.9 µM. 0.16% of 320,000 active;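 active means inhibition above the mean of all tested compounds plus 3 SD, set per campaign, cut at about 14% in these data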;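 further: inhibitors block serine hydrolase probe labeling of LYPLA1 so polarization falls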
PREPL inh cf – human PREPL enzyme inhibitors, confirmation, biochemical, fluorescence polarization | shares compounds with PREPL inh | AID 2803, 2010 | 67% of 2,000 active | recombinant PREPL, fluorescence polarization activity probe | inhibition, % at 5.96 µM
Numbers stand for hits; . = inactive; / = no result shown. Unless noted, no stated cut-off is given here; in the data, active means inhibition above about 43%; inactive means the rest.

SMILES	EBNA-1 inhibitor	ZTA counter	LYPLA2 counter	PREPL inh	LYPLA1 inh	PREPL inh cf
O=C(Cc1c(Cl)cccc1Cl)OCC(=O)N1CCN(C(=O)c2ccco2)CC1	.	.	.	.	.	/
CCOc1cc(/C=C2/C(=N)N3C(=NC2=O)SN=C3S(=O)(=O)CC)ccc1OC(=O)c1ccco1	.	.	.	.	.	/
c1cc(CNc2ccc(N3CCOCC3)cc2)ccn1	.	.	.	.	.	/
Cc1cc(N2CCN(C)CC2)nc2ccc(NC(=S)N3CCCCCC3)cc12	.	.	.	.	.	/
CCOc1ccc(NCc2nc3ccccc3n2CCOc2ccccc2)cc1	.	.	.	45	.	45
CCOP(=O)(OCC)C(NC(=O)c1cc([N+](=O)[O-])cc([N+](=O)[O-])c1)C(F)(F)F (stereo not drawn)	.	.	.	.	.	/
CCN(C(=O)CSc1nc2ccccc2[nH]1)C1CCS(=O)(=O)C1 (stereo not drawn)	/	/	/	.	/	/
O=C(NC1CCCCC1)C1CCCN1S(=O)(=O)c1cccc2nsnc12 (stereo not drawn)	.	.	.	.	.	/
O=[N+]([O-])c1ccc(CN2CCSCC2)cc1	.	.	.	.	.	/
Cc1ccc2c(c1)c1c3n2CCN(CC(N)=O)C3CCC1 (stereo not drawn)	.	.	.	.	.	/
O=C1OC[C@@H]2CCCN2C(=O)[C@@H](CC(=O)N(CCO)Cc2ccccc2)C/C=C\C[C@@H]1Cc1ccc(F)cc1	/	/	/	.	/	/
COc1cc(/C=N\NC(=O)c2ccc(-c3ccccc3)cc2)cc(Br)c1O	.	.	.	43	.	.
Cc1cc(-c2csc(N)n2)c(C)n1C	.	.	.	52.5	.	.
Cc1ccsc1/C=N/N=C1\C(=O)Nc2ccccc21	.	.	.	53	.	52
O=C(CS(=O)c1ccc(C(F)(F)F)cc1[N+](=O)[O-])Oc1ccccc1 (stereo not drawn)	.	.	.	53	.	52
COc1cc(C#Cc2c(-c3cncn3C)n(C)c3ccc(-c4ccc(CN5CCOCC5)cc4)cc23)cc(OC)c1	/	/	/	45	/	.
CSCCCN1CCC(n2nccc2NC(=O)CCCc2ccccc2)CC1	.	.	.	.	.	/
O=c1c2c([nH]n1-c1ccccc1)CCSC2	.	.	.	.	.	/
COc1ccccc1CN1CC(C(=O)NCCn2ccc(C)n2)CCC1=O (stereo not drawn)	.	.	.	.	.	/
CCOC(=O)c1c(C)[nH]c(C(=O)OCC(=O)Nc2cc(Cl)ccc2OC)c1C	.	.	.	.	.	/
O=C(CN1CC[n+]2c(-c3cccs3)csc21)c1ccc(-c2ccccc2)cc1	.	.	.	46	.	.
CN(C)c1ccc(CCc2ccc(N)cc2)cc1	.	.	.	.	.	/
CCCCCc1cc(=O)oc2c(C(CCN3CCCC3)c3ccc(N(C)C)cc3)c(OC)cc(OC)c12 (stereo not drawn)	.	.	.	50	.	49
C(=Nc1ccc(Nc2ccccc2)cc1)c1ccc2ccccc2c1	.	.	.	95	.	.
CCOc1ccccc1O[C@H](c1ccccc1)[C@H]1CNCCO1	.	.	.	44	.	.
SMILES	EBNA-1 inhibitor	ZTA counter	LYPLA2 counter	PREPL inh	LYPLA1 inh	PREPL inh cf
O=C(COc1cccnc1[N+](=O)[O-])NCc1ccc(F)cc1	.	.	.	.	.	/
COc1ccc(NC(=O)CSCC(=O)Oc2c(OC)cccc2OC)cc1	.	.	.	.	.	/
COc1cccc(C2=CC(c3ccccc3)n3nnnc3N2)c1 (stereo not drawn)	.	.	.	.	.	/
CC1(C)C(=O)Nc2ccccc2N1C(=O)COC(=O)Cc1ccc(Cl)c(Cl)c1	/	/	/	47	/	.
CCC(CO)Oc1cc(NCc2cccc(Cl)c2)c2ncn(C(C)C)c2c1 (stereo not drawn)	/	/	/	57.1	/	.
CC12CCC(=O)N1C(C(=O)N1CCN(c3ccc([N+](=O)[O-])cc3)CC1)CS2 (stereo not drawn)	/	/	/	47	/	.
Cc1ccc(OCCN(C)C(=O)C2CCC(=O)N(CCCN3CCCC3=O)C2)cc1 (stereo not drawn)	.	.	.	.	.	/
CCn1cc(S(=O)(=O)Nc2ncccn2)cn1	.	.	.	.	.	/
CN(C)c1ccsc1C(=O)NNS(=O)(=O)c1ccc(Cl)cc1	.	.	.	.	.	/
CCN1CCN(c2cc(C)c3cc(NC(=O)c4ccc(OC)c(OC)c4)ccc3n2)CC1	.	.	.	.	.	/
O=C1N[C@@H](Cc2c[nH]c3ccccc23)COC(=O)[C@@H](Cc2ccc(F)cc2)C/C=C\C[C@H]1CC(=O)N(CCO)Cc1ccccc1	/	/	/	61.5	/	53.0
Nc1nn(-c2ccccc2)c(N)c1N=Nc1ccccc1F	.	.	.	54	.	56
Cc1ccc(C)c(S(=O)(=O)N2CCN(C(=O)CCc3c[nH]c4ccccc34)CC2)c1	/	.	.	.	.	/
Cc1cc(N/N=C/c2ccc(O)cc2)c2cccc(C)c2n1	.	.	.	59	.	56
Cc1cc(NCc2ccccn2)n2ncc(-c3ccc(Cl)cc3)c2n1	.	.	.	49	.	.
CCN1CCN(c2cc(C)c3cc(NC(=O)c4ccc5c(c4)OCO5)ccc3n2)CC1	.	.	.	44	.	.
COc1cc(/C=C2/C(=N)N3C(=NC2=O)SN=C3S(C)(=O)=O)ccc1OC(=O)c1ccco1	.	.	.	62	.	80
CC(C)C[C@@H](C(=O)NC1CCN(Cc2ccccc2)CC1)N1C(=O)N2CCc3c([nH]c4ccccc34)[C@@]2(C)C1=O	.	.	.	44	.	.
O=C(O)c1ccc(Cl)c(NC(=O)C2CCCN2S(=O)(=O)c2cccc3nsnc23)c1 (stereo not drawn)	.	.	.	69	.	.
COc1ccc(C(=O)C[n+]2ccc3c(c2)nc(-c2ccccc2)n3C)cc1	.	.	.	.	.	/
CN(C)c1ccc(/C=C2\CCCc3c2nc2ccccc2c3C(=O)O)cc1	.	.	.	.	.	/
CN(C(=O)c1ccc(NC(=O)Cc2cccc(NC(=O)C3CCCN(C(=O)C4CCCCC4)C3)c2)cc1)C1CCCC1 (stereo not drawn)	/	.	.	.	.	/
